The values below come from ChEMBL document CHEMBL1157539, “Thousands of chemical starting points for antimalarial lead identification” (Nature, 2010).

For this test, the system named is HepG2. As to the kind of experiment: GSK_TCMDC: Percent inhibition of human HepG2 cell line. Test compounds present at 10uM. In kind it is functional.
Broadly, the Inhibition is the share of the control response that was lost under treatment. High values mean a response far below the control, low ones a response near the control. Consider `COc1cccc(Nc2nc(C)cc(NC3CCCC3)n2)c1`, for which the Inhibition was found to be 41%.

Consider `CC(=O)Nc1ccc(CN2CCCN(c3cc(NC(=O)c4cccc(C)c4)ccn3)CC2)cc1.O=C(O)C(F)(F)F`, for which the Inhibition was determined as 0%. As for `O=C(NCCc1ccc(Cl)c(Cl)c1)[C@@H]1CCCN1C(=O)c1ccc(O)c(-c2ccc(Cl)c(Cl)c2)c1`, the figure is 0%; as for `Cl.O=C(c1cccc(COc2ccc3c(c2)CCN(C2CCCC2)CC3)c1)N1CCN(c2ccncc2)CC1`, 49%; as for `CCCNCc1ccc(-c2ccc(CN(Cc3ccc4c(c3)OCO4)C(=O)[C@H]3CCCO3)cc2)nc1.O=C(O)C(F)(F)F`, 18%. As for `CN1CCCc2ccc(NC(=O)c3cnc(-c4ccccc4)cn3)cc21`, the figure is 24%. To `O=C(O)C(F)(F)F.O=C1OC2(CN1CC1CCN(Cc3ccc(-n4ccnc4)cc3)C1)c1ccccc1-c1ccccc12` (stereo not given) belongs 25%; to `O=c1cc(NCC2(CNCc3cn(Cc4ccccc4)c4ccccc34)CCCCC2)[nH]c2ccccc12`, 27%; to `Cc1cccc(C(=O)Nc2ccnc(N(C)CCCN(C)Cc3cccc(C#N)c3)c2)c1.O=C(O)C(F)(F)F`, 1%.

In turn, `Cc1ccc(S(=O)(=O)N2CCCN(C(=O)c3cc(-c4ccccc4)[nH]n3)CC2)cc1` returned an Inhibition of 11%. Take `Nc1cc2c(C3CCN(CC4CCN(C(=O)/C=C/c5ccc(Cl)c(Cl)c5)CC4)CC3)c[nH]c2cn1`: the Inhibition is listed as 0%.

In turn, `COc1ccc(CNC(=O)c2cnc3c(O)cccc3c2Nc2cccc(NC(=O)c3ccc(Cl)c(Cl)c3)c2)cc1.O=C(O)C(F)(F)F` registered an Inhibition of 54%.

Consider `COCCOc1ccc(C(F)(F)F)cc1NC(=O)Cc1c(F)cccc1Cl`, for which the Inhibition is given as 18%. Take `CCCCOc1cc(C)nc2ccc(NC(=O)COCC(=O)Nc3ccc4nc(C)cc(OCCCC)c4c3)cc12`: the Inhibition worked out at 0%. Turning to `CN(C)CCOc1ccc2c(c1)OC(C)(C)C=C2c1cccc2ccccc12.Cl`, the Inhibition was 66%.

On to `O=C(O)C(=O)O.Oc1ccccc1CN1CCN(C(c2ccccc2)c2ccccc2)CC1`, for which the Inhibition was 0%.

Turning to `Cc1cccc(C(=O)N2CCN(Cc3cccc(NC(=O)c4cccs4)c3)CC2)c1.O=C(O)C(F)(F)F`, the Inhibition came to 5%.

Turning to `CCCN(CCC)S(=O)(=O)c1ccc(C(=O)Nc2nc3ccc(-c4cc(=O)[nH]c(Nc5ccccc5Cl)n4)cc3[nH]2)cc1`, the Inhibition is on record as 1%.

As to `CC(C)NCc1cccc(-c2ccc(-c3nc4ccccc4[nH]3)cc2)c1.O=C(O)C(F)(F)F`, the Inhibition is listed as 4%.

The compound `CCOc1ccc2ccccc2c1CNCCCCCCNCc1c(OCC)ccc2ccccc12.CS(=O)(=O)O` displayed an Inhibition of 100%. The compound `COc1cc(C(C)C)nc2ccc(NC(=O)c3ccc(C(=O)Nc4ccc5nc(C(C)C)cc(OC)c5c4)cc3)cc12` gave an Inhibition of 39%. As for `Cc1ccc(-c2cc(C(=O)Nc3ccc(S(=O)(=O)N4CCCCC4C)cc3)n[nH]2)c(O)c1` (stereo not given), the figure is 37%; as for `COc1ccc(Nc2nccc(NCCNC(=O)Nc3ccccc3F)n2)cc1`, 4%; as for `Cl.N#Cc1ccc(-c2ccc(C(=O)Nc3ccc4c(c3)CCN(C3CCC3)CC4)nc2)cn1`, 24%. As for `c1cc(CNC2Cc3ccc(-c4cccs4)cc3C2)cc(-n2ccnc2)c1` (stereo not given), the figure is 0%.

`CN(CCCCCNC(=O)/C=C/c1ccc(Cl)c(Cl)c1)CCCCc1c[nH]c2ccccc12` came in with an Inhibition of 17%. On to `O=C(/C=C/c1ccc(-c2nc3cc(F)c(F)cc3[nH]2)cc1)NCc1ccc(Cl)c(Cl)c1`, for which the Inhibition came to 14%. As for `O=C(/C=C/c1ccc(Cl)c(Cl)c1)NCCCCCCN1CCN(C(=O)Nc2ccc(OC(F)F)cc2)CC1`, the Inhibition worked out at 44%. As for `O=C(Nc1cccc(-c2ccc(-c3nc4cc(C(F)(F)F)ccc4[nH]3)cc2)c1)Nc1ccc(Cl)c(Cl)c1`, the figure is 93%; as for `O=C(Nc1ccc(CN2CCOCC2)cc1)c1ccc(-c2ccc(Br)cc2)o1`, 3%. On to `Cc1c(Cl)cccc1S(=O)(=O)N1CCCCC(c2ccc(C(F)(F)F)cc2)=N1`, for which the Inhibition was 15%. As for `COc1ccc(-c2c(-c3ccc(OCc4ccccc4)cc3O)n[nH]c2C(F)(F)F)cc1`, the figure is 49%; as for `CNC(=O)c1nc(-c2ccccc2)[nH]c1NC(C)=O`, 0%. To `CCC(CC(C)C(=O)O)=C(c1ccccc1)c1ccccc1` (stereo not given) belongs 12%; to `CC(C)CCN1CCCN(Cc2ccc(C(=O)NCc3ccc(Cl)cc3)cc2)CC1.O=C(O)C(F)(F)F`, 16%; to `CN1CCN(CCCN(Cc2ccc(-c3cccc(CNCc4ccc5c(c4)OCO5)c3)cc2)C(=O)NCCc2ccccc2)CC1.O=C(O)C(F)(F)F`, 36%. As for `Cc1ccc(-c2nc(N3CCN(C(=O)c4ccco4)CC3)c3ccccc3n2)cc1`, the Inhibition was 0%.

The compound `N#Cc1cccc(NC(=O)Nc2ccc3c(c2)CN(Cc2c[nH]c4ncccc24)C3)c1` yielded an Inhibition of 0%.

As for `COc1cc2nc(Nc3ccc4c(ccn4Cc4ccccc4)c3)nc(Nc3ccc4c(ccn4Cc4ccccc4)c3)c2cc1OC`, the Inhibition is 0%. Turning to `COc1cccc(C(=O)NC(NC(=S)Nc2ccc(OC)cc2[N+](=O)[O-])C(Cl)(Cl)Cl)c1` (stereo not given), the Inhibition is reported as 9%.
